AF4-AF9 inh: inhibitors of AF4 peptide binding to AF9, primary screen, biochemical, AlphaScreen, biotin-AF4 peptide, FLAG-AF9, single point | Protein AF-9 (Homo sapiens), P42568 | inhibition, % at 10 µM | hit rate 0.47% among 350,000 | AID 651704, 2012;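 active = every replicate reaching a set inhibition limit, whatever the replicate mean, cut at about 25% in these data; inconclusive = mean inhibition reaches that limit but some replicates miss it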;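 also: 0% = plate neutral control median and 100% = total signal loss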
Target sequence (P42568 whole entry, looked up): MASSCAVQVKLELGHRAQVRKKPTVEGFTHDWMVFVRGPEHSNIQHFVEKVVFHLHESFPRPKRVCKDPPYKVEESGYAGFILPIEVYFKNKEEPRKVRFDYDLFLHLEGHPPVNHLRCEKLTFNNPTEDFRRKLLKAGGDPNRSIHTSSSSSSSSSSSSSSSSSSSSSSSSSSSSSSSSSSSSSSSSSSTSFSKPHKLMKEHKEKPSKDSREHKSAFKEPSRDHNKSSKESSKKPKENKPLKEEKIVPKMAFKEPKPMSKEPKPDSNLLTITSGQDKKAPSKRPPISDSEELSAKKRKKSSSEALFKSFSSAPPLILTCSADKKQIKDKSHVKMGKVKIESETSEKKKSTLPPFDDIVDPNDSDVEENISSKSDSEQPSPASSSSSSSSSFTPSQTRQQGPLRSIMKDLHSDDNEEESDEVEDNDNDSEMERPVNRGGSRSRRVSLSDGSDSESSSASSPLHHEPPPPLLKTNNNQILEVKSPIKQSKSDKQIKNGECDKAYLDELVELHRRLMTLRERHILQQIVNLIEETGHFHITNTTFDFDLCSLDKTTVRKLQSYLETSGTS
esBAF inh: Bmi1 luciferase reporter increase in mESCs, primary screen, esBAF inhibitor project, mouse ES cells, Bmi1 luciferase knock-in, single point; 24 h; 100% = twice the neutral-well signal; reporter increase, % at 12.5 µM; hit rate 2% among 350,000; AID 602393, 2012; in the data active = activation above about 40%; inconclusive = no clear call, values can overlap the other calls;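 also: 0% = median of the plate's neutral control wells and 100% = double that signal; a rise in the Bmi1 reporter signal indicates esBAF inhibition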
Wnt act: Wnt/beta-catenin pathway activators, primary screen, cell-based, plate reader, single point; Wnt/beta-catenin reporter cell assay, activator; activation, % at 9.35 µM; hit rate 1.2% among 300,000; in the data active = activation above about 30%, passing the limit was not always enough; inconclusive = no clear call, values can overlap the other calls;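 also: 0% = neutral control wells and 100% = positive control wells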
FGF22 binding: binders of human FGF22 protein, primary screen, FGF22 synaptogenesis inhibitor project, biophysical, thermal shift, single point; activity (Tm shift, normalised), % at 9.99 µM; hit rate 1.5% among 340,000; recombinant FGF22 thermal shift, SYPRO orange fluorescence; percent of sucrose octasulfate shift, DMSO zero; Fibroblast growth factor 22 (Homo sapiens), Q9HCT0; AID 651658, 2012;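 active = mean Tm shift, scaled 0 neutral to 100 positive control, at about 1.3% or above, every replicate too, limit read from the data; inconclusive = no clear call, values can overlap the other calls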
MITF act: activators of MITF-driven TRPM1 promoter reporter, primary screen, cell-based, SK-MEL-5, luciferase, single point | SK-MEL-5 TRPM1-promoter luciferase, 24 h; % of positive control, neutral wells = 0 | activation, % at 12.5 µM | hit rate 0.75% among 300,000;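 active = mean activation of at least 80% with every replicate also reaching 80%; inconclusive = mean reaches 80% but some replicate falls short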;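 also: 0% = neutral control wells and 100% = parthenolide positive control wells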
SMARCA2 act: SMARCA2 (BRM) function activators, primary screen, cell-based, luminescence, high throughput; activation, % at 9.1 µM; MG213 cells, MMTV-luciferase reporter, dexamethasone, overnight; hit rate 1% among 370,000; in the data active = activation above about 7.8%;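 also: 0% = vehicle wells and 100% = reference activator wells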
The depositor's hits bear a star; ? = inconclusive; / = not tested or not shown. Only some compounds are listed: those with a hit (about 4.3% of all), similar ones and a draw of the others.

SMILES	AF4-AF9 inh	esBAF inh	Wnt act	FGF22 binding	MITF act	SMARCA2 act
OC(c1cccc(F)c1)c1ncc(-c2ccc3ccccc3c2)[nH]1 (stereo unspecified)	15	74*	1	0	/	2
O=C1c2ccccc2C(=O)C1c1ccnc2ccccc12	/	-45	43*	/	-35	6
C[C@@H](O)C#Cc1cnc2c(c1)C(=O)N([C@@H](C)CO)C[C@H](C)[C@@H](CN(C)C(=O)c1ccccc1)O2	0	-1	/	0	/	/
Cc1ccc(NC(=O)Nc2ccc3c(c2)OCO3)cc1F	-2	/	0	0	126*	3
N#Cc1ccc(COc2cccc3cccnc23)cc1	0	11	3	0	14	-1
COCCOC(=O)N1C(=O)[C@@]2(c3ccccc31)[C@H](c1ccccc1OCCO)N1[C@H](c3ccccc3)[C@H](c3ccccc3)OC(=O)[C@H]1[C@@H]2C(N)=O	2	/	/	24*	/	/
COC(=O)/C=C/c1ccc(-n2cncn2)cc1	-1	4	2	/	5	7.8*
CCCOC(=O)Nc1nc2ccccc2o1	/	18	37*	/	22	3
C[C@@H]1CN([C@H](C)CO)C(=O)c2cc(C3=CCCCC3)cnc2O[C@@H]1CN(C)C(=O)Nc1ccc(F)cc1	0	14	/	0	/	/
C[C@H]1CN([C@@H](C)CO)C(=O)Cc2cc(NS(C)(=O)=O)ccc2O[C@H]1CN(C)S(=O)(=O)c1cn(C)cn1	/	-3	/	0	/	/
COc1ccc(Cl)cc1C(=O)Nc1ccc2c(c1)OCO2	/	51*	/	/	/	1
Cc1ccc(S(=O)(=O)Nc2ccc3c(c2)C(=O)N([C@@H](C)CO)C[C@H](C)[C@H](CN(C)Cc2ccc4c(c2)OCO4)OCCCC[C@H](C)O3)cc1	7	4	/	-1	/	/
CO[C@H]1CN(C)C(=O)c2ccc(NC(=O)c3ccccc3F)cc2OC[C@@H](C)N(C)C[C@H]1C	/	-3	/	/	/	/
Cc1noc(C)c1C(=O)Nc1nc2ccc(F)cc2s1	0	52*	59*	0	66	6
CC(C)(C)C(=O)Nc1ccc(C(=O)OC2CCCCC2)cc1	/	64*	/	/	105*	/
NC(=O)c1cc2c(s1)-c1cc(Cl)ccc1SC2	-12	5	9	0	-4	-3
Cc1ccc(C(=O)O/N=C(\N)Cc2cccs2)c(Cl)c1	/	/	/	/	117*	/
Cc1ccc(C)c(N2CCN(C(=O)CCc3nc(-c4ccccc4Br)no3)CC2)c1	-3	43*	8	0	59	2
O=C(CSc1nc(O)cc(=O)n1-c1ccccc1)Nc1ccc2c3c(cccc13)CC2	-10	-10	-6	43*	-10	-5
Cn1c(CN2CCCC2)nc2cc(NC(=O)c3ccc(Cl)cc3)ccc21	-1	53*	2	0	26	2
CC(=O)Nc1ccc2c(c1)C(=O)N(C)[C@@H]1CC[C@H](CC(=O)NCc3ccc(F)cc3)O[C@@H]1CO2	-2	-7	/	0	/	/
O=C1CCC(C(=O)N2CCSCC2)CN1CCc1ccccc1 (stereo unspecified)	-22	0	-4	0	2	0
COc1ccccc1NC(=O)c1cccc(N2C(=O)C3C4C=CC(C4)C3C2=O)c1 (stereo unspecified)	1	7	0	44*	-1	1
O=C(Nc1cccnc1)c1cc(-c2ccc(Br)cc2)on1	-6	26	50*	0	/	0
C[C@@H]1CN([C@@H](C)CO)C(=O)Cc2cc(N(C)C)ccc2O[C@@H]1CN(C)Cc1ccc2c(c1)OCO2	6	-3	/	-1	/	/
SMILES	AF4-AF9 inh	esBAF inh	Wnt act	FGF22 binding	MITF act	SMARCA2 act
CCCCCn1c(CN2CCN(C(=O)c3ccco3)CC2)nc2c1c(=O)n(C)c(=O)n2C	0	7	61*	0	/	-1
COc1cc(/C=N\Nc2nc3ccccc3[nH]2)cc(OC)c1OC	/	-10	-7	/	-2	-9
Cn1cccc1/C=C1\SC(=O)N(c2ccccc2)C1=O	/	/	41*	/	95*	5
CCOc1ccc(CC(=O)N/N=C/c2cccnc2)cc1	1	-4	-1	0	/	1
COc1cccc(/C=C(/C(=O)OCC(=O)NCC2CCCO2)c2ccccc2)c1 (stereo unspecified)	5	/	-9	43*	-4	-4
CN(CCc1ccccn1)c1ccccc1	3	48*	11	0	71	0
CCn1c(COc2ccccc2)nnc1SCC(=O)Nc1ccc(S(=O)(=O)Nc2cc(C)nc(C)n2)cc1	/	/	/	/	/	0
CC(C)(C)CC(=O)Nc1nnc(CCc2ccccc2)s1	6	?	9	0	/	2
CSc1ccccc1C(=O)N1CCc2ccc(NC(=O)c3ccccn3)cc2C1	2	46*	0	0	/	-3
Cc1cc(/C=C(\C#N)C(=O)Nc2ccccc2)c(C)n1-c1ccc2c(c1)OCO2	-6	13	-1	0	13	-3
C[C@@H]1CN([C@@H](C)CO)S(=O)(=O)c2ccc(C#C[C@@H](C)O)cc2O[C@@H]1CN(C)C(=O)C1CCC1	-7	-13	/	-1	/	/
Cc1ccsc1C(=O)Nc1nnc(-c2ccco2)o1	/	43*	/	/	/	-2
Cc1c(C(=S)Nc2ccccc2)cnn1-c1ccccc1	/	/	?	/	96*	3
C[C@H]1CCCCO[C@@H](CN(C)C(=O)Nc2ccc3c(c2)OCO3)[C@@H](C)CN([C@@H](C)CO)C(=O)c2cc(NS(=O)(=O)c3cn(C)cn3)ccc2O1	-2	-2	/	0	/	/
CN1C(=O)c2cc(NS(=O)(=O)c3ccc(Cl)cc3)ccc2OC[C@@H]2O[C@@H](CC(=O)O)CC[C@@H]21	1	-7	/	0	/	/
CCCNC(=O)C[C@H]1CC[C@@H]2[C@@H](COc3ccc(NC(=O)c4ccc5c(c4)OCO5)cc3C(=O)N2C)O1	-8	3	/	0	/	/
COc1ccc(Nc2oc(COc3cccc(C)c3)nc2C#N)cc1	/	-11	43*	/	21	-2
Cc1ccc(-c2noc(C3CCCN(C(=O)c4c(F)cccc4F)C3)n2)cc1 (stereo unspecified)	/	9	/	/	-5	-5
CCN(CC)c1ccc(NC(=O)C2CC3CCC2C3)cc1 (stereo unspecified)	/	48*	/	/	58	4
COc1cc(NC(=O)c2ccnc(N)c2)cc(C(=O)Nc2cccc(C(F)(F)F)c2)c1	9	8	1	0	23	2
Nc1nc(CSc2ccccn2)nc(Nc2ccccc2)n1	/	52*	43*	/	152*	-1
Cc1cc(NC(=O)OC2CCCCC2)ccc1[N+](=O)[O-]	-4	67*	16	0	120*	2
C[C@@H]1CCCCO[C@H](CN(C)Cc2ccc3c(c2)OCO3)[C@@H](C)CN([C@@H](C)CO)C(=O)c2cc(NC(=O)C3CCCCC3)ccc2O1	4	2	/	13*	/	/
